Activity calls are given as the source filed them. Unless noted, how the calls were made is not given here.

Data on five molecules can be found in PubChem BioAssay.

Assay [1] in a line: compounds binding Alexa647 anti-His antibody – biochemical, small-molecule microarray, 635 nm fluorescence, artefact control for SMM control protein annotation, primary screen (AID 1128).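 Further: score merges feature fluorescence with signal-to-noise for each printed compound spot.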 The following applies: higher = more signal.
In assay [2] the test system is Human papillomavirus type 1a E7 protein (residues 1-88). Nature of the assay: HPV1a E7 small-molecule binders, primary screen, biochemical, small-molecule microarray, residues 1-88, 635 nm (AID 1129). Particulars: small-molecule microarray binding, fluorescence 635 nm; higher = more signal.
The target of assay [3] is Focal adhesion kinase 1 (Homo sapiens) (UniProt Q05397). Briefly: PTK2 protein binding on printed compound slides – biochemical, small-molecule microarray, 635/667 nm fluorescence, BSA, DTT, primary screen (AID 1130).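 Further: composite of spot emission at 667 nm and signal to noise over triplicate slides.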 Particulars: 635 nm fluorescence, higher = more signal.
Chain of Focal adhesion kinase 1 (Homo sapiens) (Q05397 whole entry, looked up): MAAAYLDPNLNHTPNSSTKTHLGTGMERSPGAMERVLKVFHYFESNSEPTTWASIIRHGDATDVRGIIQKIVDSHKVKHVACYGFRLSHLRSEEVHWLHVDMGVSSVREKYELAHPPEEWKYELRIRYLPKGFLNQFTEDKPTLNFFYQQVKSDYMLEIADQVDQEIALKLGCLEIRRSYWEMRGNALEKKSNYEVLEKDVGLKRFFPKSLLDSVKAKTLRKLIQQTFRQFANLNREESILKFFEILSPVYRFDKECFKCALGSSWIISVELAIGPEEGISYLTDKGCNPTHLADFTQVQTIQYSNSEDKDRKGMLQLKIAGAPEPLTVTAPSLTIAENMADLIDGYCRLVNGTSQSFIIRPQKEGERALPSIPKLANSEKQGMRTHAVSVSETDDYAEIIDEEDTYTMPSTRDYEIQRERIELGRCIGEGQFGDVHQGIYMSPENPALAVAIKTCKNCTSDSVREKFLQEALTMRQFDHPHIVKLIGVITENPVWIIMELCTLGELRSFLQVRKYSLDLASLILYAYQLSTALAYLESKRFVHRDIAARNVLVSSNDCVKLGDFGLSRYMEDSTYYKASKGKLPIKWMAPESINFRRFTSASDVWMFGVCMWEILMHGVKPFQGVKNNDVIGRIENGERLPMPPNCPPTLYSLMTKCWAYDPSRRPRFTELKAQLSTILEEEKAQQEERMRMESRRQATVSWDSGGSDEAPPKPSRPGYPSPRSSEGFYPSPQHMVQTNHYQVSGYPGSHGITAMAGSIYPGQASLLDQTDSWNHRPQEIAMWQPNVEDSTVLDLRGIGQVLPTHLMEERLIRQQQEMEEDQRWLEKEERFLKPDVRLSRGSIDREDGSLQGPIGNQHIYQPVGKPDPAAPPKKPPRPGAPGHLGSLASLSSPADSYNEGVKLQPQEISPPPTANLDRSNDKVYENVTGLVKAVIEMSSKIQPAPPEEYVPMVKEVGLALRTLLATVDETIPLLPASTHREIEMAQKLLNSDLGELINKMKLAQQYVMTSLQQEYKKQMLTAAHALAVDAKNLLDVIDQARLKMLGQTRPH
Assay [4] relates to Fibrinogen (Alexa647-labelled). Nature of the assay: Alexa647-fibrinogen binding to printed small molecules – biochemical, small-molecule microarray, 635/667 nm fluorescence, artefact control for SMM control-protein annotation, profiling panel (AID 1131).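 Further: z-score merges 667 nm fluorescence with per-spot signal-to-noise over triplicate slides.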 The following applies: fibrinogen-A647 binding fluorescence, higher = more signal.
For assay [5], the target named is Follistatin (Homo sapiens) (UniProt P19883). Briefly: FST protein binding to printed compounds – biochemical, small-molecule microarray, 635/667 nm fluorescence, primary screen (AID 1132). Particulars: 635 nm fluorescence, higher = more signal.
Chain of Follistatin (Homo sapiens) (P19883 whole entry, looked up): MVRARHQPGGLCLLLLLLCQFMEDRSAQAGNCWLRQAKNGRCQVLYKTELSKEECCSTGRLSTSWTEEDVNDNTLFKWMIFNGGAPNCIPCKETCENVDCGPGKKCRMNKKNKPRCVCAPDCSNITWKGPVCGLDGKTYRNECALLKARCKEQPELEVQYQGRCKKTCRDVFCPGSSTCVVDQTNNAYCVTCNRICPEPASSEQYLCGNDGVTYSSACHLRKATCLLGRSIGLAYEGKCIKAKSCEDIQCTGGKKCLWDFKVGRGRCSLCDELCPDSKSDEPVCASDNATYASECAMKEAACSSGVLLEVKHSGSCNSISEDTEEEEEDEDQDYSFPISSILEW
Assay [6] concerns the target Fibroblast growth factor 2 (Homo sapiens) (UniProt P09038). Nature of the assay: basic fibroblast growth factor binding to printed compounds – biochemical, small-molecule microarray, 635/667 nm fluorescence, primary screen (AID 1133). The following applies: FGF2, fluorescence 635/667, higher = more signal.
Assay [7] can be described thus: JC-1 mitochondrial potential readout, lung cancer cells – cell-based, A549, JC-1 fluorescence, basal, 24 h, 100 nL, profiling panel (AID 1138).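 Further: A549 lung adenocarcinoma cells under basal conditions with no added stimulus; test concentration not given here.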 The following applies: higher = more signal.
Assay [8] deals with Lefty1. Briefly: Lefty1 protein binding to printed compounds – biochemical, small-molecule microarray, 635/667 nm fluorescence, primary screen (AID 1139). The following applies: fluorescence 635/667, higher = more signal.
In assay [9] the test system is wheat germ agglutinin (Triticum aestivum), Alexa647-labelled. Briefly: Alexa647-WGA lectin binding to printed small molecules – biochemical, small-molecule microarray, 635/667 nm fluorescence, artefact control for SMM control-protein annotation, profiling panel (AID 1140).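 Further: score merges 667 nm feature emission with signal to noise over triplicate slides.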 Particulars: WGA-A647 binding, 635 nm fluorescence, higher = more signal.
Assay [10] has as its target Luciferin 4-monooxygenase (Photinus pyralis) (UniProt P08659). Briefly: inhibition of purified Photinus pyralis luciferase – biochemical, luminescence, purified enzyme, 2006 set, primary screen (AID 1141).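 Further: cell-free assay with purified firefly luciferase at 100 ng per well in PBS; test concentration not given here.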 The following applies: purified firefly luciferase, SteadyGlo luminescence, 30 min; higher = more signal, called active from +8 up or from −8 down.
Assay [11] relates to Wnt5a (protein binding on small-molecule microarray). Nature of the assay: small molecules binding Wnt5a protein – biophysical, small-molecule microarray, 635/667 nm fluorescence, primary screen (AID 1142).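 Further: fluorescence read at 667 nm with signal to noise per printed feature.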 Particulars: 635 nm fluorescence, higher = more signal.
Assay [12] in a line: ATP-based viability of Huh7 replicon cells – cell-based, CellTiter-Glo luminescence, basal, 48 h, cytotoxicity control for HCV replication inhibitor project, primary screen (AID 1143).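 Further: Huh7 hepatoma cells carrying a hepatitis C replication reporter with no stimulus; test concentration not given here.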 Particulars: higher = more signal, called active from +8 up or from −8 down. On the technique in general: A replicon is a self-replicating genome or part of one, used to study replication in cells.

The nature of assay [13]: Pseudomonas biofilm growth suppression – PAO1 strain, BacTiter-Glo luminescence, LB-PBS, primary screen (AID 1144). The following applies: P. aeruginosa PAO1 biofilm, 12 h, higher = more signal.
Assay [14] can be described thus: basal CRE-LacZ reporter activity in PC12 – cell-based, unstimulated, primary screen (AID 1145). The following applies: no forskolin, luminescence, 4.5 h, higher = more signal, called active from +8 up or from −8 down.
The nature of assay [15]: forskolin-driven CRE-LacZ activity in PC12 – cell-based, CRE-LacZ reporter, forskolin-stimulated, primary screen (AID 1146).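 Further: PC12 cells with 6xCRE LacZ reporter stimulated by forskolin 10 µM; beta-galactosidase reporter signal reflecting CREB driven transcription.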 Particulars: luminescence, 4.5 h, higher = more signal, called active from +8 up or from −8 down.
In assay [16] the target is Streptavidin (Streptomyces avidinii) (UniProt P22629). Nature of the assay: compounds binding control protein streptavidin – biophysical, small-molecule microarray, 635/667 nm fluorescence, artefact control for SMM compound annotation, primary screen (AID 1147).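 Further: signal reflects streptavidin binding to arrayed compounds as a control protein.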 Particulars: higher = more signal.
Chain of Streptavidin (Streptomyces avidinii) (P22629 whole entry, looked up): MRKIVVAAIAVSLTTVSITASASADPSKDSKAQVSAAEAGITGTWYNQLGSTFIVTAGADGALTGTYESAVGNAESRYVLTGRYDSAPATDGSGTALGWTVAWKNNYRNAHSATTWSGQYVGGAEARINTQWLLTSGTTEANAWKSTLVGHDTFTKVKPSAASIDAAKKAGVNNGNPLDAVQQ
Assay [17] is described as follows: probe aInhba binding on compound microarray – biochemical, small-molecule microarray, 635/667 nm fluorescence, primary screen (AID 1148).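 Further: score merges 667nm spot fluorescence with signal-to-noise for antibody binding to printed compounds.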 The following applies: higher = more signal.
The target of assay [18] is Torsin-1A (Homo sapiens) (UniProt O14656). Briefly: TOR1A wild-type binding on microarray – cell lysate, small-molecule microarray, lysate, 635/667 nm, primary screen (AID 1149). The following applies: COS7 hTOR1A-WT lysate, 635 nm fluorescence, higher = more signal.
Chain of Torsin-1A (Homo sapiens) (O14656 whole entry, looked up): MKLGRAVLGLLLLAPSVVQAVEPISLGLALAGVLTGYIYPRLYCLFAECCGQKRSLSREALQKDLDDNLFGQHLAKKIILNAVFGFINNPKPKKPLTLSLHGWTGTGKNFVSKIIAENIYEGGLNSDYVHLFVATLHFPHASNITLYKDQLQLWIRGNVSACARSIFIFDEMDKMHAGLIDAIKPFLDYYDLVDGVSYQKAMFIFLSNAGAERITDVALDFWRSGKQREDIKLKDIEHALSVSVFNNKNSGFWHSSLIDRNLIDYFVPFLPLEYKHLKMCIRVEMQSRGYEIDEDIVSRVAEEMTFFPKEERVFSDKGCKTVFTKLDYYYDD
For assay [19] the target is unchanged. Nature of the assay: torsin A mutant lysate binding on microarrays – cell lysate, small-molecule microarray, COS7 lysate, 635/667 nm fluorescence, primary screen (AID 1150).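 Further: score pools 667 nm emission and signal to noise measuring lysate protein binding.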 Particulars: COS7 hTOR1A mutant lysate, 635 nm fluorescence, higher = more signal.
For assay [20], the system named is Sonic hedgehog protein (Shh). Briefly: Sonic hedgehog microarray binding compounds – biochemical, small-molecule microarray, 635/667 nm fluorescence, primary screen (AID 1151).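 Further: Shh protein binding to compounds spotted on small-molecule microarray slides; score combines spot fluorescence intensity with signal-to-noise across triplicate slides.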 Particulars: 635 nm fluorescence, higher = more signal.

Chain of Fibroblast growth factor 2 (Homo sapiens) (P09038 whole entry, looked up): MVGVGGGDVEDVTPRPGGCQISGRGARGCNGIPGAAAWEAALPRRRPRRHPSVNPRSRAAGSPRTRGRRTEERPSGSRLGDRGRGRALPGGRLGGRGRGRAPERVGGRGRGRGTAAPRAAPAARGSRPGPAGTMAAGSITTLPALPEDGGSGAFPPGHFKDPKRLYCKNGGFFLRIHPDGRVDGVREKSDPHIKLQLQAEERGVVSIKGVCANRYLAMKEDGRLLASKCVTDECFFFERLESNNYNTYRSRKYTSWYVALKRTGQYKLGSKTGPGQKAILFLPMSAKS
Chain of Luciferin 4-monooxygenase (Photinus pyralis) (P08659 whole entry, looked up): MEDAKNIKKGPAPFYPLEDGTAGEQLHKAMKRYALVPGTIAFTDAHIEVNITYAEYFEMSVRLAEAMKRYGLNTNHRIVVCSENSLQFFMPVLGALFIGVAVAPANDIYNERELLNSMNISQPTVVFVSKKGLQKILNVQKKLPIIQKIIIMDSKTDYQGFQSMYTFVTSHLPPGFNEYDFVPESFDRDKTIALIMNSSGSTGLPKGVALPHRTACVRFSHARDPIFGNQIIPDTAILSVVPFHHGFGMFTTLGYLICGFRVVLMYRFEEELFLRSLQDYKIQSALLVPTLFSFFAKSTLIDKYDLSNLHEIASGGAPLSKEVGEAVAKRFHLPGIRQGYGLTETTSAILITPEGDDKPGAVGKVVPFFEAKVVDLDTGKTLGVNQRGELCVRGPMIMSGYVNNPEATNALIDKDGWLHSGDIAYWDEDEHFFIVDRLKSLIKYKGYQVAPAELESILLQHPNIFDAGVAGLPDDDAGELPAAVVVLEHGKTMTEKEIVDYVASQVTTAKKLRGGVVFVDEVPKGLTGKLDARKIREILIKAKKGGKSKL

In the case of `CCOC(=O)C[C@H]1[C@H](OC(=O)c2ccc(C(=O)c3ccccc3)cc2)[C@@H](NC(=O)c2ccc3ccccc3n2)c2cc(OCCCO)ccc2N1C(=O)c1ccccc1`, the composite z-score in assay [1] was -0.0053; in assay [2], 0.924; in assay [3], 0.0305; in assay [4], 0.807; in assay [5] it was 0.559; in assay [6], 0.674. The composite z-score in assay [8] came to 1.63; in assay [9] it was 0.761; in [11] it was 0.369; in [16], 0.616; in assay [17], 0.0561; in assay [18] it was 0.484. Moreover, the composite z-score in assay [19] turned out to be 0.605; in assay [20] it was 1.2. Besides, the z-score is 0.332 in [7]; 0.393 (inactive) in assay [10]; -0.0142 (inactive) in assay [12]; 0.0839 (inactive) in assay [13]; 0.498 (inactive) in assay [14]; 0.0154 (inactive) in [15].
For the molecule `COCCOC(=O)N1C(=O)[C@@]2(c3cc(C#CCC(C(=O)OC)C(=O)OC)ccc31)[C@H](c1ccccc1OCCO)N1[C@H](c3ccccc3)[C@H](c3ccccc3)OC(=O)[C@H]1[C@@H]2C(=O)N1CCN(c2ncccn2)CC1`, the composite z-score in [1] came to 0.762; in assay [2], 1.12; in assay [3], 0.966; in assay [4] it was 0.696; in [5] it was 1.38; in [6], 1.46. In addition, the composite z-score is 1.17 in assay [8]; 0.63 in [9]; 0.621 in [11]; 0.635 in assay [16]; 0.0384 in assay [17]; 1.01 in assay [18]. The composite z-score in assay [19] is 1.19; in assay [20] it was 1.89. The z-score in assay [7] is -0.895; in assay [10] it was 0.505 (inactive); in [12], -4.45 (inactive); in [13], -1.09 (inactive); in assay [14], -0.479 (inactive); in assay [15] it was 1.7 (inactive).
Consider `C=CCOC(=O)[C@H]1[C@@H]2C(=O)O[C@@H](c3ccccc3)[C@@H](c3ccccc3)N2[C@@H](c2ccc(OCCOC(=O)[C@H]3C[C@H]4C(=O)N[C@@H](CCCCN(C)C)C(=O)N4[C@H]3c3ccc(O)cc3)cc2)[C@]12C(=O)Nc1ccc(I)cc12`, for which the composite z-score in assay [1] worked out at 2.49; in assay [2] it was 1.23; in [3], 0.739; in [4], 0.991; in assay [5], 1.34; in assay [6], 1.64. Also, the composite z-score in [8] is 1.59; in [9], 0.784; in [11], 0.0259; in assay [16], 1.23; in assay [17] it was 0.135; in assay [18], 1.94. Besides, the figures for the composite z-score in [19] and in assay [20] were 1.33 and 1.96, respectively. Further, the z-score in assay [7] was -0.665; in [10] it was 0.69 (inactive); in assay [12] it was -0.264 (inactive); in assay [13], 0.549 (inactive); in assay [14], -0.268 (inactive); in assay [15], 0.259 (inactive).
As for `C=CCOC(=O)[C@@H]1[C@H]2C(=O)O[C@H](c3ccccc3)[C@H](c3ccccc3)N2[C@H](c2ccc(OCCOC(=O)[C@H]3C[C@H]4C(=O)N5CCC[C@H]5C(=O)N4[C@H]3c3ccc(O)cc3)cc2)[C@@]12C(=O)Nc1ccc(I)cc12`, the composite z-score in assay [1] is 2.01; in [2] it was 1.19; in assay [3], 0.453; in assay [4] it was 0.409; in assay [5] it was 1.39; in assay [6], 1.58. The composite z-score was 1.42 in assay [8]; 0.497 in assay [9]; 0.259 in [11]; -0.033 in assay [16]; -0.0775 in [17]; 0.919 in assay [18]. For the same molecule, the composite z-score in assay [19] worked out at 0.98; in assay [20], 2.15. Moreover, the z-score was -1.6 in [7]; -0.376 (inactive) in assay [10]; -2.3 (inactive) in assay [12]; -0.212 (inactive) in assay [13]; 0.277 (inactive) in assay [14]; -0.466 (inactive) in assay [15].
As for `COCCCNC(=O)[C@]1(CCC(=O)OC(C)(C)C)N=C(c2ccc(OCCCO)cc2)O[C@@H]1c1ccccc1CN=[N+]=[N-]`, the composite z-score in assay [1] is 1.3; in [2], 1.26; in assay [3], 0.383; in assay [4], 0.197; in assay [5], 1.28; in assay [6], 1.09. The composite z-score was determined as 0.19 in [8]; 1.13 in assay [9]; 0.297 in [11]; 1.24 in assay [16]; 0.287 in assay [17]; 1.64 in assay [18]. Further, the composite z-score in assay [19] was found to be 1.58; in assay [20], 0.233. Besides, the z-score in assay [7] is -0.627; in assay [10], -1.11 (inactive); in assay [12], 0.107 (inactive); in [13] it was -0.514 (inactive); in [14] it was -0.459 (inactive); in assay [15] it was -1.18 (inactive).
